Several values for one entry are separate records, joined by “and”; a condition that tells them apart may be missing. Equal entries are not always repeated. Results filed as inconclusive are left out. A call without a number means that no potency is given here. Values without a mark were called inactive. Activity calls are given as the source filed them. The call rests on the fitted dose curve; in most records, active means well fitted cell-killing curve with a large enough effect in the repeat runs; inconclusive means weak or mixed curves, or effect the other way; inactive means no such curve, though single readings can be large or run the other way.
test: qHTS assay to identify small molecule antagonists of the progesterone receptor (PR) signaling pathway - cell viability counter screen (AID 1346798); details: PR-UAS-bla HEK293T viability, CellTiter-Glo luminescence, 16 h; series mostly up to 92.4 µM; activity change, negative = cytotoxicity: at the top concentration; further: nearly all actives have a fitted effect of over 50% in size
Text: National Center for Advancing Translational Sciences [NCATS]
NIH Chemical Genomics Center [NCGC]
U.S. Environmental Protection Agency [EPA]
National Institutes of Environmental Health Sciences [NIEHS]
National Toxicology Program [NTP]
U.S. Food and Drug Administration [FDA]
Progesterone receptor (PR), a nuclear hormone receptor, plays an important role in development, metabolic homeostasis and reproduction. It is activated by the steroid hormone progesterone. Endocrine disrupting chemicals (EDCs) and their interactions with steroid hormone receptors like PR causes disruption of normal endocrine function. To identify the compounds that inhibit PR signaling, a PR-UAS-bla GripTite cell line i.e. PR-UAS-bla HEK293T (Invitrogen, Carlsbad, CA, USA) containing a beta-lactamase reporter gene under the control of an UAS response element was used to screen Tox21 10K compound library. The cytotoxicity of the Tox21 compound library against the PR-bla cell line was tested in parallel by measuring the cell viability using CellTiter-Glo assay in the same wells.
Tox21 Assay Protocol Summary:
PR-UAS-bla HEK293T cells were dispensed at 3,000 cells/4 uL of assay medium containing 2% charcoal stripped FBS per well into black wall/clear-bottom 1536-well plates using a Multidrop Combi (ThermoFisher Scientific, Waltham, MA) dispenser. After the assay plates were incubated at a 37C and 5% CO2 for 4 hr, 23 nL of compounds dissolved in DMSO, positive controls or DMSO only was transferred to the assay plate by a Pintool station (Kalypsys, San Diego, CA), followed by addition of 1 uL of R5020 in assay medium using a Flying Reagent Dispenser (FRD, Aurora Discovery, San Diego, CA). The plates were incubated at 37C and 5% CO2 for 16 hr. Then 1 uL of LiveBLAzer B/G FRET substrate was added using a Flying Reagent Dispenser, the plates were incubated at room temperature for 2 hours, and fluorescence intensity was measured by an Envision plate reader (PerkinElmer, Shelton, CT). For cell viability readout that measures cytotoxicity, 4 uL/well of CellTiter-Glo reagent was added into the assay plates using a FRD. After 30 min incubation at room temperature, the luminescence intensity in the plates was measured using a ViewLux (PerkinElmer) plate reader.
Potency means the concentration at half of the fitted maximal effect.

Row | Compound | Potency | activity change, negative = cytotoxicity
1 | COP(=S)(OC)Oc1cc(Cl)c(Cl)cc1Cl | inactive | –
2 | C=CC(=O)OCCO | inactive | –
3 | NNC(N)=S | 12.7 µM (active) and 24.3 µM (active) | –
4 | Oc1cc(Cl)ccc1Cl | inactive | –
5 | Cc1ccc2c(c1N)C(=O)c1ccccc1C2=O | inactive | –
6 | C#C[C@]1(O)CC[C@H]2[C@@H]3CCC4=CC(=O)CC[C@]4(C)[C@H]3CC[C@@]21C | – | -2.37% [at 42.5 µM]
7 | O=C(Nc1ccc(Br)cc1)c1cc(Br)cc(Br)c1O | 12.1 µM (active) and 21.7 µM (active) | –
8 | O=C1C=CC(=O)C=C1 | inactive | –
9 | CCCCC(CC)COC(=O)c1ccc(C(=O)OCC(CC)CCCC)c(C(=O)OCC(CC)CCCC)c1 (stereo not given) | inactive | –
10 | Nc1ccc(Cl)cc1N | – | 1.29%
11 | C=CCc1ccc2c(c1)OCO2 | inactive | –
12 | CCC(=O)O[C@H]1CC[C@H]2[C@@H]3CCC4=CC(=O)CC[C@]4(C)[C@H]3CC[C@]12C | – | -1.96% [at 42.5 µM]
13 | Oc1c(Cl)c(Cl)c(Cl)c(Cl)c1Cl | inactive | –
14 | Nc1c(Cl)cc([N+](=O)[O-])cc1Cl | – | -30%
15 | CCCCCCCCOC(=O)c1ccccc1C(=O)OCCCCCCCC | inactive | –
16 | C=C(C)C(=O)OCC1CO1 (stereo not given) | inactive | –
17 | CCCCCCOC(=O)c1ccccc1C(=O)OCCCCCC | inactive | –
18 | CC(C)Oc1cc(-n2nc(C(C)(C)C)oc2=O)c(Cl)cc1Cl | – | -11%
19 | Cc1ccccc1[N+](=O)[O-] | inactive | –
20 | COP(=S)(OC)Oc1ccc([N+](=O)[O-])cc1 | inactive | –

Row | Compound | Potency | activity change, negative = cytotoxicity
21 | c1ccc(NNc2ccccc2)cc1 | inactive | –
22 | COc1ccc(C(CN(C)C)C2(O)CCCCC2)cc1 (stereo not given) | inactive | –
23 | O=Cc1ccco1 | inactive | –
24 | N[C@@H](Cc1ccc(N(CCCl)CCCl)cc1)C(=O)O | – | -14.8% [at 42.5 µM]
25 | CC(C)C(=O)OCC(C)(C)C(OC(=O)C(C)C)C(C)C (stereo not given) | inactive | –
26 | CCOc1cc(Oc2ccc(C(F)(F)F)cc2Cl)ccc1[N+](=O)[O-] | – | 15.1%
27 | CCc1cccc(CC)c1N(COC)C(=O)CCl | – | 2.76%
28 | CCN(CC)C(=O)SCc1ccc(Cl)cc1 | inactive | –
29 | Nc1ccc(Cl)c(Cl)c1 | inactive | –
30 | CC(C)NC(C)C | inactive | –
31 | CC(C)(c1cc(Cl)c(O)c(Cl)c1)c1cc(Cl)c(O)c(Cl)c1 | – | -1.7%
32 | CC(C)c1ccc(CO)cc1 | inactive | –
33 | C#CCOS(=O)OC1CCCCC1Oc1ccc(C(C)(C)C)cc1 (stereo not given) | inactive | –
34 | ClC1C(Cl)C(Cl)C(Cl)C(Cl)C1Cl (stereo not given) | inactive | –
35 | CCCCN(CC)c1c([N+](=O)[O-])cc(C(F)(F)F)cc1[N+](=O)[O-] | inactive | –
36 | NNC(=S)NN | – | 3.78%
37 | CNC(=O)Oc1cccc2c1OC(C)(C)O2 | – | 8.6%
38 | O=P(O)(O)CCCl | inactive | –
39 | C=CCN(CC=C)C(=O)C(Cl)Cl | inactive | –
40 | O=C(O)C(F)(F)C(F)(F)C(F)(F)C(F)(F)C(F)(F)C(F)(F)C(F)(F)F | – | -27%

From PubChem BioAssay (Tox21)
